Measurements as given in PubChem BioAssay (NCATS).
Inconclusive results are not listed. The source made the active and inactive calls. Calls come from the whole dose curve; as a rule, active = well fitted curve in the direction sought with a large enough effect; inconclusive = small, poorly fitted or top-dose-only effect, or another doubt; inactive = no such curve, though single readings can be large; an effect the other way counts as inactive or inconclusive.

Experiments:
HACAT = assay: qHTS assay to identify novel small-molecules to repurpose for Merkel cell carcinoma treatment (AID 1296009); details: MCC and control cell lines, CellTiter-Glo viability, 72 h; at 44.8 µM (top of the series) unless noted; note: nearly all actives have a fitted effect of over 60% in size
Method in brief: (§1)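 72 hr, 37 degree celsius; NPC 8-pt / MIPE 11-pt dose response; compound pinned in DMSO; CellTiter-Glo, 10 min RT, luminescence; normalized to no-cell and DMSO controls.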

MCC-13 = assay: as above; details: MCC and control cell lines, CellTiter-Glo viability, 72 h; series mostly up to 46 µM
Method in brief: as §1

MCC-26 = assay: as above; details: MCC and control cell lines, CellTiter-Glo viability, 72 h; series mostly up to 46 µM
Method in brief: as §1

MKL-1 = assay: as above; details: MCC and control cell lines, CellTiter-Glo viability, 72 h; series mostly up to 46 µM
Method in brief: as §1

MKL-2 = assay: as above; details: MCC and control cell lines, CellTiter-Glo viability, 72 h; series mostly up to 46 µM
Method in brief: as §1

NIH3T3 = assay: as above; details: MCC and control cell lines, CellTiter-Glo viability, 72 h; at 44.8 µM (top of the series)
Method in brief: as §1

UISO = assay: as above; details: MCC and control cell lines, CellTiter-Glo viability, 72 h; series mostly up to 46 µM
Method in brief: as §1

WaGa = assay: as above; details: MCC and control cell lines, CellTiter-Glo viability, 72 h; series mostly up to 46 µM
Method in brief: as §1

C33A = assay: Primary qHTS to identify gynecologic anti-cancer compounds using libraries of approved drugs and bioactive compounds (AID 1345084); details: Gynecologic cancer cell panel viability, ATPlite luminescence, 48 h; series mostly up to 57.5 µM; note: nearly all actives have a fitted effect of over 55% in size
Method in brief: (§2)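 Cells, 1,000 per well, were allowed to settle for 16 h at 37 C before compound addition. Five concentrations were tested for 48 h, and viability was read by ATPlite luminescence after 15 min at room temperature.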

CAOV3 = assay: as above; details: Gynecologic cancer cell panel viability, ATPlite luminescence, 48 h; series mostly up to 57.5 µM
Method in brief: as §2

CASKI = assay: as above; details: Gynecologic cancer cell panel viability, ATPlite luminescence, 48 h; series mostly up to 57.5 µM
Method in brief: as §2

Es-2 = assay: as above; details: Gynecologic cancer cell panel viability, ATPlite luminescence, 48 h; series mostly up to 57.5 µM
Method in brief: as §2

HeLa = assay: as above; details: Gynecologic cancer cell panel viability, ATPlite luminescence, 48 h; series mostly up to 57.5 µM
Method in brief: as §2

Hek293T [1] = assay: as above; details: Gynecologic cancer cell panel viability, ATPlite luminescence, 48 h, control line for the selectivity index; series mostly up to 57.5 µM
Method in brief: as §2

JEG-3 = assay: as above; details: Gynecologic cancer cell panel viability, ATPlite luminescence, 48 h; series mostly up to 57.5 µM
Method in brief: as §2

OV90 = assay: as above; details: Gynecologic cancer cell panel viability, ATPlite luminescence, 48 h; series mostly up to 57.5 µM
Method in brief: as §2

PA-1 = assay: as above; details: Gynecologic cancer cell panel viability, ATPlite luminescence, 48 h; series mostly up to 57.5 µM
Method in brief: as §2

SKOV3 = assay: as above; details: Gynecologic cancer cell panel viability, ATPlite luminescence, 48 h; series mostly up to 57.5 µM
Method in brief: as §2

Tov-21-G = assay: as above; details: Gynecologic cancer cell panel viability, ATPlite luminescence, 48 h; series mostly up to 57.5 µM
Method in brief: as §2

HEK293T [2] = assay: qHTS assay to identify novel small-molecules to repurpose for Merkel cell carcinoma treatment (AID 1296009); details: MCC and control cell lines, CellTiter-Glo viability, 72 h; at 44.8 µM (top of the series) unless noted; note: nearly all actives have a fitted effect of over 60% in size
Method in brief: as §1

Measured: Potency

CCOc1cc(OCC)c(C(=O)CCC(=O)O)cc1OCC
not listed: HEK293T [2]
inactive: all other assays above

CC(C)=CCOc1ccc(/C=C/C(=O)c2ccc(OCC=C(C)C)cc2OCC(=O)O)cc1
not listed: UISO | CAOV3 | HEK293T [2]
inactive: all other assays above

COc1ccccc1N1CCN(CCCCNC(=O)c2ccc(-c3ccc(C(C)=O)cc3)cc2)CC1
not listed: NIH3T3 | CAOV3 | SKOV3 | HEK293T [2]
inactive: all other assays above

COc1cc(C(=O)N2CCCCCCC2)cc(OC)c1OC
not listed: NIH3T3 | HEK293T [2]
inactive: all other assays above

O=C(CN1CCN(Cc2ccc3c(c2)OCO3)CC1)N1c2ccccc2Sc2ccccc21
not listed: SKOV3 | HEK293T [2]
inactive: all other assays above

CC[N+](C)(CC)CCOC(=O)C(O)(c1ccccc1)C1CCCCC1 (configuration not stated)
not listed: NIH3T3 | SKOV3 | HEK293T [2]
inactive: all other assays above

FC(F)(F)C(F)(F)C(F)(F)C(F)(F)C(F)(F)C(F)(F)C(F)(F)C(F)(F)Br
not listed: NIH3T3 | HEK293T [2]
inactive: all other assays above

Cc1ccc(O)c([C@H](CCN(C(C)C)C(C)C)c2ccccc2)c1
not listed: NIH3T3 | WaGa | JEG-3 | OV90 | HEK293T [2]
inactive: all other assays above

CCCCOC(=O)CC(CC(=O)OCCCC)(OC(C)=O)C(=O)OCCCC
not listed: NIH3T3 | HEK293T [2]
inactive: all other assays above

Cc1cccc(C)c1NC(=O)CN1CCCC1
not listed: NIH3T3 | HEK293T [2]
inactive: all other assays above

CCN(CC)CCOc1ccccc1C(=O)CCc1ccccc1
not listed: NIH3T3 | WaGa | CAOV3 | OV90 | HEK293T [2]
inactive: all other assays above

CC(=O)Nc1ccc(CC(=O)O)cc1
not listed: NIH3T3 | HEK293T [2]
inactive: all other assays above

O=C(Nc1ccc([N+](=O)[O-])cc1)Nc1ccc([N+](=O)[O-])cc1
not listed: NIH3T3 | HEK293T [2]
inactive: all other assays above

OCCOCCN1CCN(C2=Nc3ccccc3Sc3ccccc32)CC1
not listed: NIH3T3 | CAOV3 | HEK293T [2]
inactive: all other assays above

CC(C)NCC(O)c1ccc2ccccc2c1 (configuration not stated)
not listed: SKOV3 | HEK293T [2]
inactive: all other assays above

CC(=O)Nc1ccc(S(=O)(=O)Nc2ccc([N+](=O)[O-])cc2)cc1
not listed: NIH3T3 | WaGa | HEK293T [2]
inactive: all other assays above

CO[C@]12C[C@@H](COC(=O)c3cncc(Br)c3)CN(C)[C@@H]1Cc1cn(C)c3cccc2c13
not listed: NIH3T3 | CAOV3 | HEK293T [2]
inactive: all other assays above

COc1ccc(/C=N/NC(=O)c2ccncc2)cc1OC
not listed: NIH3T3 | HEK293T [2]
inactive: all other assays above

CCCCCCCCCCC[C@@H](C[C@@H]1OC(=O)[C@H]1CCCCCC)OC(=O)[C@H](CC(C)C)NC=O
not listed: NIH3T3 | HEK293T [2]
inactive: all other assays above

CC(=O)Nc1ccc(OC(=O)c2ccccc2OC(C)=O)cc1
inactive: all assays above

CCc1cc(Cl)c(OC)c(C(=O)NC[C@@H]2CCCN2CC)c1O
not listed: NIH3T3 | HEK293T [2]
inactive: all other assays above

O=C1OC2(c3ccccc31)c1cc(Br)c(O)c(Br)c1Oc1c2cc(Br)c(O)c1Br
not listed: NIH3T3
inactive: all other assays above

NC(=O)C1(N2CCCCC2)CCN(CCCC(=O)c2ccc(F)cc2)CC1
not listed: NIH3T3 | HEK293T [2]
inactive: all other assays above

CCC(C(=O)OCCOCCN(CC)CC)c1ccccc1 (configuration not stated)
not listed: CAOV3 | HEK293T [2]
inactive: all other assays above

N#C/C(=C1\SCC(c2ccccc2Cl)S1)n1ccnc1 (configuration not stated)
not listed: NIH3T3 | HeLa | SKOV3 | HEK293T [2]
inactive: all other assays above

CC(C)(C)NCC(O)COc1cccc2c1C[C@H](O)[C@H](O)C2 (some centres not stated)
not listed: NIH3T3 | CAOV3 | HEK293T [2]
inactive: all other assays above

C[C@@H](O)[C@H]1C(=O)N2C(C(=O)O)=C(S[C@@H]3CN[C@H](CNS(N)(=O)=O)C3)[C@H](C)[C@H]12
not listed: NIH3T3 | HEK293T [2]
inactive: all other assays above

CC1(COc2ccc(CC3SC(=O)NC3=O)cc2)CCCCC1 (configuration not stated)
not listed: UISO | WaGa | OV90 | HEK293T [2]
inactive: all other assays above

CN(C)CCOC(=O)C(c1ccccc1)C1(O)CCCC1 (configuration not stated)
not listed: MKL-1 | NIH3T3 | WaGa
inactive: all other assays above
